Results as given in PubChem BioAssay AID1159580 (chemical genetic matrix, 2015).
Several values for one entry are separate records, joined by “and”; a condition that tells them apart may be missing. Equal entries are not always repeated. In all, about 5,500 compounds went through this assay and about 2,000 (36%) were called active. Inconclusive results (about 18%) are left out. Rule as the data show it: active = normalized growth mostly below about 0.91 (no sharp cut-off); inconclusive = no clear call, values can overlap the other calls; inactive = mostly above about 0.92. The list shows a part of the results.

Experiment: chemical genetic growth profiling, strain panel (AID 1159580);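 also: tested at 20 µM; growth read once vehicle control cultures reached saturation at 30 °C; 1 = growth at the plate median or of vehicle wells; lower values mean less growth of the strain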
Conditions: S. cerevisiae deletion strains, growth OD

Measured: normalized growth

CN(C)CC/C=C1\c2ccccc2Sc2ccc(Cl)cc21
0.637 (active) and 0.914 (inactive): locus YJL095W, strain BCK1, stronger effect = lower value
inactive: locus YAL030W, strain snc1, stronger effect = lower value 0.985 | locus YBR171W, strain sec66, stronger effect = lower value 0.984 | locus YBR229C, strain ROT2, stronger effect = lower value 1.01 | locus YCL029C, strain bik1, stronger effect = lower value 1.03 | locus YCL061C, strain MRC1, stronger effect = lower value 0.987 | locus YCL069W, strain vba3, stronger effect = lower value 0.962 | locus YCR088W, strain abp1, stronger effect = lower value 0.971 | locus YDL005C, strain med2, stronger effect = lower value 1.01 | locus YDL035C, strain GPR1, stronger effect = lower value 0.901 | locus YDL040C, strain nat1, stronger effect = lower value 1 | locus YDL101C, strain DUN1, stronger effect = lower value 0.99 | locus YDL185W, strain tfp1, stronger effect = lower value 1.02 | locus YDL192W, strain arf1, stronger effect = lower value 1 | locus YDR001C, strain nth1, stronger effect = lower value 0.996 | locus YDR101C, strain arx1, stronger effect = lower value 0.977 | locus YDR150W, strain NUM1, stronger effect = lower value 1.02 | locus YDR159W, strain sac3, stronger effect = lower value 0.996 | locus YDR162C, strain NBP2, stronger effect = lower value 0.895 | locus YDR297W, strain sur2, stronger effect = lower value 0.975 | locus YDR318W, strain mcm21, stronger effect = lower value 0.982 | locus YDR334W, strain swr1, stronger effect = lower value 0.974 | locus YDR335W, strain msn5, stronger effect = lower value 0.96 | locus YDR392W, strain spt3, stronger effect = lower value 0.995 | locus YDR502C, strain sam2, stronger effect = lower value 0.951 | locus YEL003W, strain gim4, stronger effect = lower value 0.966 | locus YEL037C, strain rad23, stronger effect = lower value 0.983 | locus YEL061C, strain CIN8 (second series), stronger effect = lower value 0.981 | locus YEL061C, strain CIN8, stronger effect = lower value 1 | locus YER016W, strain bim1, stronger effect = lower value 0.953 | locus YER110C, stronger effect = lower value 1.02 | locus YER111C, strain swi4, stronger effect = lower value 0.99 | locus YER155C, strain BEM2 (second series), stronger effect = lower value 1.03 | locus YER155C, strain BEM2, stronger effect = lower value 1.03 | locus YER167W, strain BCK2, stronger effect = lower value 1 | locus YGL078C, strain dbp3, stronger effect = lower value 1.01 | locus YGL086W, strain mad1, stronger effect = lower value 0.942 | locus YGL167C, strain pmr1, stronger effect = lower value 0.997 | locus YGL227W, strain vid30, stronger effect = lower value 0.979 | locus YGL240W, strain doc1, stronger effect = lower value 0.95 | locus YGL248W, strain PDE1, stronger effect = lower value 0.894 | locus YHR079C, strain IRE1 (second series), stronger effect = lower value 1 | locus YHR079C, strain IRE1, stronger effect = lower value 0.93 | locus YHR094C, strain hxt1, stronger effect = lower value 1.02 | locus YHR129C, strain ARP1, stronger effect = lower value 0.994 | locus YHR200W, strain rpn10, stronger effect = lower value 1.02 | locus YIL073C, strain SPO22, stronger effect = lower value 0.961 | locus YIL125W, strain kgd1, stronger effect = lower value 1.01 | locus YIR030C, strain dcg1, stronger effect = lower value 1.01 | locus YJL092W, strain hpr5, stronger effect = lower value 0.972 | locus YJL115W, strain asf1, stronger effect = lower value 0.987 | locus YJL129C, strain trk1, stronger effect = lower value 0.91 | locus YJL134W, strain LCB3, stronger effect = lower value 1.01 | locus YJL154C, strain vps35, stronger effect = lower value 0.99 | locus YJL168C, strain set2, stronger effect = lower value 1.02 | locus YJL187C, strain SWE1 (second series), stronger effect = lower value 0.872
0.882 (active) and 0.899 (inactive): locus YHR030C, strain SLT2, stronger effect = lower value
active: locus YAL013W, strain DEP1, stronger effect = lower value 0.907 | locus YAL021C, strain ccr4, stronger effect = lower value 0.696 | locus YAL026C, strain drs2, stronger effect = lower value 0.0729 | locus YBL061C, strain skt5, stronger effect = lower value 0.863 | locus YBR009C, strain hhf1, stronger effect = lower value 0.859 | locus YBR021W, strain FUR4, stronger effect = lower value 0.605 | locus YBR023C, strain chs3, stronger effect = lower value 0.831 | locus YBR231C, strain swc5, stronger effect = lower value 0.676 | locus YBR279W, strain paf1, stronger effect = lower value 0.904 | locus YCL011C, strain gbp2, stronger effect = lower value 0.897 | locus YCL016C, strain dcc1, stronger effect = lower value 0.894 | locus YDL074C, strain BRE1, stronger effect = lower value 0.775 | locus YDL134C, strain PPH21, stronger effect = lower value 0.882 | locus YDR069C, strain doa4, stronger effect = lower value 0.684 | locus YDR137W, strain rgp1, stronger effect = lower value 1.33 [resistant] | locus YDR195W, strain ref2 1.49 [resistant] | locus YDR388W, stronger effect = lower value 0.819 | locus YER015W, strain faa2, stronger effect = lower value 0.668 | locus YFR010W, strain ubp6, stronger effect = lower value 0.706 | locus YGL173C, strain kem1, stronger effect = lower value 0.844 | locus YGL253W, strain hxk2, stronger effect = lower value 0.845 | locus YGR135W, strain pre9, stronger effect = lower value 0.827 | locus YGR229C, strain SMI1, stronger effect = lower value 0.635 | locus YGR252W, strain gcn5, stronger effect = lower value 0.542 | locus YHR013C, strain ard1, stronger effect = lower value 0.637 | locus YHR027C, strain rpn1, stronger effect = lower value 0.679 | locus YHR142W, strain chs7, stronger effect = lower value 0.76 | locus YIL066C, strain RNR3, stronger effect = lower value 0.854 | locus YJL095W, strain BCK1 (second series), stronger effect = lower value 0.628 | locus YJL164C, strain tpk1, stronger effect = lower value 0.878 | locus YJL166W, strain qcr8, stronger effect = lower value 0.877
